Data reported in PubChem BioAssay AID743193 (National Center for Advancing Translational Sciences (NCATS), 2013).
Inconclusive results are not listed. Values without a mark were called inactive. The call rests on the fitted dose curve; in most records, active means well fitted curve in the direction sought with a large enough effect; inconclusive means small, poorly fitted or top-dose-only effect, or another doubt; inactive means no such curve, though single readings can be large or run the other way.

What follows are compounds tested against Glyceraldehyde-3-phosphate dehydrogenase (Oryctolagus cuniculus) (UniProt P46406) (assay: Extended Characterization of HPGD Inhibitors: Counterscreen Against rGAPDH). Details: rabbit GAPDH/diaphorase coupled resazurin fluorescence; series mostly up to 57.1 µM; activity change, negative = inhibition: at the top concentration.
Glyceraldehyde-3-phosphate dehydrogenase (Oryctolagus cuniculus), sequence (P46406 whole entry, looked up): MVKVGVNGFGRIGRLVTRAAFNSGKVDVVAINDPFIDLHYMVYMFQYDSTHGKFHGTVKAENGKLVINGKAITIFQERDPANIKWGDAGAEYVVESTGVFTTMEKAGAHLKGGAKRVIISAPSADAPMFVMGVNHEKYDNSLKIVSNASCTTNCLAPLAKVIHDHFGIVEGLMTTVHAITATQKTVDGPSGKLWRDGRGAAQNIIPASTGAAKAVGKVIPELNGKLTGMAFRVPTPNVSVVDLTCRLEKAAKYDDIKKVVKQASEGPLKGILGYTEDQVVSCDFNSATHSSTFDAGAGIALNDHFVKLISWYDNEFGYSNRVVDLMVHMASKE
Experimental: The central role of HPGD is to inactivate prostaglandins such as prostaglandin E2 (PGE2) or prostaglandin D2 (PGD2). These prostaglandins are involved in a number of processes, including inflammation, differentiation, and cellular signaling, which makes HPGD an important target for pharmacological intervention. The counterscreen for non-specific dehydrogenase activity was conducted using a rabbit glyceraldehyde-3-phosphate dehydrogenase (rGAPDH; Sigma Aldrich, St. Louis, MO) coupled assay system. In this assay, the rGAPDH-catalyzed conversion of NAD+ to NADH is coupled downstream to an additional enzyme, diaphorase (Sigma Aldrich, St. Louis, MO), which reduces the non-fluorescent molecule, resazurin, to a red fluorescent product, resorufin, in an NADH-dependent fashion. Thus, rGAPDH activity leads to an increase in fluorescence at 598 nm, and inhibitors of the reaction lead to a decrease in resorufin production and a subsequent decrease in fluorescence. The change in fluorescence between 0 and 30 minutes was measured, and data were normalized to control columns representing maximum signal (all components) and background (no rGAPDH). The buffer consisted of 100mM triethanolamine, pH 7.6, 5mM MgCl2 and 0.01% Tween-20, and the assay was run in black, solid-bottom, non-tissue culture-treated Greiner plates. NIH Chemical Genomics Center [NCGC] NIH Molecular Libraries Probe Centers Network [MLPCN] MLPCN Grant: MH084681 Assay Submitter (PI): Structural Genomics Consortium
3 uL of substrate buffer (final conc: 2 mM G3P, 1 mM NAD+, 0.1 mM resazurin, 0.1 mg/mL diaphorase) are added to the 1536-well plate before 23 nL of compound library is pinned into the well. Then, 1 uL of rGAPDH or 0x control (final conc: 2 nM and buffer only, resp.) are added and plate is immediate read for fluorescence on the ViewLux; ex 525, em 598, 1 second exposure, Bodipy Mirror), incubated for 30 at RT before a final read on the ViewLux with the same settings.
With `O=C(c1ccc2c(c1)ncn2-c1cccc(C(F)(F)F)c1)N1CCCCC1` the “activity change, negative = inhibition” value was 2.8%.
`Cc1cc(-c2nnc3n2CCCCC3)c(C)n1-c1ccc(Cl)c(Cl)c1` was tested, and the “activity change, negative = inhibition” value was 7.74%.
With `COc1ccc(-n2cnc3cc(C(=O)N4CCCCC4)ccc32)cc1` the “activity change, negative = inhibition” value was 8.15%.
In the case of `Cc1cccc(-n2cnc3cc(C(=O)N4CCCC(C)(C)C4)ccc32)c1`, the “activity change, negative = inhibition” value is reported as 4.68%.
For `Cc1cc(-c2nnc3n2CCCCC3)c(C)n1-c1cccc(Cl)c1`, the “activity change, negative = inhibition” value was 4.12%.
For `Cc1ccc(-n2c(C)cc(-c3nnc4n3CCCCC4)c2C)cc1`, the “activity change, negative = inhibition” value was 9.72%.
With `Cc1cc(-c2nnc3n2CCCCC3)c(C)n1-c1cccc(C(F)(F)F)c1` the “activity change, negative = inhibition” value was 9.17%.
In the case of `O=C(c1ccc2c(c1)ncn2-c1cccc(Cl)c1)N1CCCCC1`, the “activity change, negative = inhibition” value is reported as 6.42%.
For `Cc1cccc(-n2cnc3cc(C(=O)N4CCCC(C(F)(F)F)C4)ccc32)c1` (centres undefined), the “activity change, negative = inhibition” value was 7.89%.
